Each structure is given as a SMILES string. Results filed as inconclusive are left out. The source made the active and inactive calls. How the source made its calls, unless noted: active means hit-call score of the fitted dose curve at least 0.9, where 1 is the maximum; inactive means score below 0.9.

Drawing on PubChem BioAssay (EPA / NIEHS), this text covers outcome and AC50 for seven compounds.

The nature of experiment [1]: ATG_PXRE_CIS: Attagene CIS-FACTORIAL HepG2 Assay for human Pregnane X Receptor Element (PXRE) (AID 2282957). The settings on record: HepG2 Attagene CIS-FACTORIAL PXRE reporter, mRNA; actives raise or lower the signal. The method, boiled down:
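Endogenous transcription factor activity in HepG2 was gauged through induction of reporter mRNA driven by a cis-regulating promoter element, sampled 24 h post-treatment. Activity was fitted in both directions against DMSO negative control.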

Experiment [2] in a line: ATG_PPRE_CIS: Attagene CIS-FACTORIAL HepG2 Assay for human Peroxisome Proliferator-activated Response Element (PPRE) (AID 2282958). The settings on record: HepG2 PPRE cis-element reporter, Attagene transcription factor profiling; actives raise or lower the signal. The method, boiled down: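 In this cell-based multiplex, a PPRE cis element drives a reporter sequence in transiently transfected HepG2 cells. Following 24 h treatment, labeled cDNA amplicons are sized and quantified by capillary electrophoresis, with DMSO defining baseline.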

Experiment [3] is described as follows: ATG_RORE_CIS: Attagene CIS-FACTORIAL HepG2 Assay for human RAR-related Orphan Receptor Element (RORE) (AID 2282959). The settings on record: HepG2 Attagene cis-factorial RORE reporter, mRNA; actives raise or lower the signal. The method, boiled down: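 Endogenous factor activity at a cis response element is read as reporter transcript levels in HepG2 cells, 24 h post-dose. Transcripts are quantified by RT-PCR with capillary electrophoresis, and data fitted in both directions against DMSO.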

The nature of experiment [4]: ATG_Sox_CIS: Attagene CIS-FACTORIAL HepG2 Assay for human SRY-box transcription factor (SOX) (AID 2282960). The settings on record: HepG2 Attagene cis-factorial SOX reporter, mRNA; actives raise or lower the signal. The method, boiled down: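 Measures mRNA induction of a SOX1-associated reporter in HepG2 after 24 h dosing. Fluorescently labelled RT-PCR fragments are separated by capillary electrophoresis, and gain or loss relative to DMSO control is fitted.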

The target of experiment [5] is Transcription factor Sp1 (Homo sapiens) (UniProt P08047). The experiment in a line: ATG_Sp1_CIS: Attagene CIS-FACTORIAL HepG2 Assay for human Specificity Protein 1 (Sp1) (AID 2282961). The settings on record: HepG2 Sp1 cis-reporter transcription, actives raise or lower the signal. The method, boiled down:
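Cells: HepG2, transiently transfected with cis-regulated multiplexed reporters. Exposure: 24 h. Detection: reporter transcripts amplified, fluorescently labeled, restriction-digested and sized by capillary electrophoresis. Analysis: bidirectional fit relative to DMSO.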

A short description of experiment [6]: ATG_SREBP_CIS: Attagene CIS-FACTORIAL HepG2 Assay for human Sterol Regulatory Element Binding (SREBP) (AID 2282962). The settings on record: HepG2 Attagene cis-factorial SREBP reporter, mRNA; actives raise or lower the signal. The method, boiled down:
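Endogenous SREBP activity read as cis-element-driven reporter transcript in transiently transfected HepG2, 24 h post-dosing; quantified via RT-PCR plus capillary electrophoresis of fluorescent fragments. Gain or loss of signal fitted relative to DMSO baseline.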

For experiment [7], the target named is Signal transducer and activator of transcription 3 (Homo sapiens) (UniProt P40763). Briefly: ATG_STAT3_CIS: Attagene CIS-FACTORIAL HepG2 Assay for human Signal Transducer and Activator of Transcription 3 (STAT3) (AID 2282963). The settings on record: HepG2, Attagene cis-factorial STAT3 reporter transcription; actives raise or lower the signal. A digest of the protocol: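 Fluorescence intensity of 6-FAM-labelled reporter fragments, separated by capillary electrophoresis after RT-PCR, gave the signal. Cells were HepG2 transfected with cis-element reporter units and treated 24 h; fitting was bidirectional relative to DMSO.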
Signal transducer and activator of transcription 3 (Homo sapiens), sequence (P40763 whole entry, looked up, the tested form may be a part): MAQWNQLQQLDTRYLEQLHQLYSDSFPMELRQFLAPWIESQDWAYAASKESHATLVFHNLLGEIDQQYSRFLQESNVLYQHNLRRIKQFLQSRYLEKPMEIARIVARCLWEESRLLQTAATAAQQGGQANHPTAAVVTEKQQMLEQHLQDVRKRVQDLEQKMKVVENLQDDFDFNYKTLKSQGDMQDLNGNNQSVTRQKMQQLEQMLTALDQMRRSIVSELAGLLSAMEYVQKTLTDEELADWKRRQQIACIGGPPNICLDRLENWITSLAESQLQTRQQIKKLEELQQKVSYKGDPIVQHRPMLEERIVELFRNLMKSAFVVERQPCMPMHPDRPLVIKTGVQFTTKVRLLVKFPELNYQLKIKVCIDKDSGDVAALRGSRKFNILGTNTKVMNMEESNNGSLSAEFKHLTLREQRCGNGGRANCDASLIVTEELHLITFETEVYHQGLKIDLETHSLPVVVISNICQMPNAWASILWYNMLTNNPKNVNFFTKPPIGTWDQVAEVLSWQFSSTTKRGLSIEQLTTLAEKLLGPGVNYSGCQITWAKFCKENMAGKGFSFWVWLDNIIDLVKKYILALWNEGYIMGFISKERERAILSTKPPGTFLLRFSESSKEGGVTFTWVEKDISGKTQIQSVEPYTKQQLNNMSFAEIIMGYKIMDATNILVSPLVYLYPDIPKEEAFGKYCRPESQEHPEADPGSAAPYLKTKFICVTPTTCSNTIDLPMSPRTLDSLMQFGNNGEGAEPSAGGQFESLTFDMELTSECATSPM

Experiment [8] in a line: ATG_TA_CIS: Attagene CIS-FACTORIAL HepG2 Assay for human TA Basal Promoter (AID 2282964). The settings on record: HepG2 Attagene CIS-factorial TA basal promoter reporter; actives raise or lower the signal. A digest of the protocol: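 Transfected HepG2, 24 h compound exposure; RNA → RT-PCR → FAM primer extension → HpaI cut → CE fluorescence. Gain/loss-of-signal fitted against DMSO negative control. Background-control readout.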

Experiment [9] can be described thus: ATG_TCF_b_cat_CIS: Attagene CIS-FACTORIAL HepG2 Assay for human T-Cell-Factor with beta-catenin (TCF/b-cat) (AID 2282965). The settings on record: HepG2 TCF/beta-catenin cis-reporter transcription, actives raise or lower the signal. A digest of the protocol:
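HepG2, transient MRTU transfection, cis-element-driven reporters (endogenous TFs). 24 h compound exposure. Readout: reporter mRNA by RT-PCR + 6-FAM primer extension, HpaI digest, capillary electrophoresis. Gain/loss fit vs DMSO baseline.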

Experiment [10] in a line: ATG_TAL_CIS: Attagene CIS-FACTORIAL HepG2 Assay for human TAL Basal Promoter (AID 2282966).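 Further: background control endpoint measuring basal TAL promoter reporter mRNA not a specific factor.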 The settings on record: HepG2 Attagene cis-factorial TAL promoter reporter; actives raise or lower the signal. A digest of the protocol: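 Endogenous transcription-factor activity is sensed in HepG2 cells through transfected cis-promoter reporter constructs. After 24 h dosing, reporter transcripts are quantified by RT-PCR and capillary electrophoresis. Gain or loss of signal is fitted relative to DMSO.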

A short description of experiment [11]: ATG_TGFb_CIS: Attagene CIS-FACTORIAL HepG2 Assay for human Transforming Growth Factor (TGF) (AID 2282967). The settings on record: HepG2 Attagene CIS TGFb reporter, mRNA transcription; actives raise or lower the signal. The method, boiled down:
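Readout: fluorescently labeled reporter cDNA fragments resolved by capillary electrophoresis after RT-PCR. Transfected HepG2 cells dosed for 24 h; endogenous TF activity at TGFB1-linked cis element; gain or loss fitted relative to DMSO.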

Experiment [12] is described as follows: ATG_VDRE_CIS: Attagene CIS-FACTORIAL HepG2 Assay for human Vitamin D Receptor Element (VDRE) (AID 2282968). The settings on record: HepG2 VDRE cis-reporter transcription, actives raise or lower the signal. The method, boiled down: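 Compounds were applied for 24 h to HepG2 cells transfected with promoter-regulated reporter units. Total RNA was reverse-transcribed, and reporter amplicons were fluorescently labelled and sized by capillary electrophoresis.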

The target of experiment [13] is Nuclear receptor subfamily 1 group I member 3 (Homo sapiens) (UniProt Q14994). The experiment in a line: ATG_CAR_TRANS: Attagene TRANS-FACTORIAL HepG2 Assay for human Constitutive Androstane Receptor (CAR) (AID 2282969; active means hit-call score of the fitted dose curve at least 0.9, where 1 is the maximum;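 further: activators raise reporter mRNA above DMSO so AC50 marks induction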). The settings on record: HepG2 Attagene TRANS-FACTORIAL CAR reporter. The method, boiled down: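 Transiently transfected HepG2, multiplex TRANS reporters (CAR-Gal4 chimera driving GAL4-UAS reporter). 24 h dosing. Readout: reporter transcript by RT-PCR + capillary electrophoresis, fluorescence intensity; positive direction vs DMSO.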
Nuclear receptor subfamily 1 group I member 3 (Homo sapiens), sequence (Q14994 whole entry, looked up, the tested form may be a part): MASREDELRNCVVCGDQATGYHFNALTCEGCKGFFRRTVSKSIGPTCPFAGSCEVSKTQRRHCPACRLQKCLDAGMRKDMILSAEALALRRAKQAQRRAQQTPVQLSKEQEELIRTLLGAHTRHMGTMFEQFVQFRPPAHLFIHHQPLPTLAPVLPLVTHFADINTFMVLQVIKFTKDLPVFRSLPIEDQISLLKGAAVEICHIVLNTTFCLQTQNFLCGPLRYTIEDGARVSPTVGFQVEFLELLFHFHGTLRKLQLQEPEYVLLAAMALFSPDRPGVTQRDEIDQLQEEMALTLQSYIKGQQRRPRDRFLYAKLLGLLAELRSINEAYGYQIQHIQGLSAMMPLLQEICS

Experiment [14] concerns the target Estrogen receptor (Homo sapiens) (UniProt P03372). Briefly: ATG_ERa_TRANS: Attagene TRANS-FACTORIAL HepG2 Assay for human Estrogen Receptor alpha (ERa) (AID 2282970; active means hit-call score of the fitted dose curve at least 0.9, where 1 is the maximum). The settings on record: HepG2 Attagene TRANS ERa GAL4 reporter, mRNA. A digest of the protocol: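 Transfected HepG2 cells carrying GAL4-UAS-driven reporter units were dosed for 24 hours. Total RNA was reverse-transcribed, reporter sequences PCR-amplified, FAM-labelled, HpaI-digested and resolved by capillary electrophoresis. Increases over DMSO control defined activity.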

Experiment [15] concerns the target X-box-binding protein 1 (Homo sapiens) (UniProt P17861). Briefly: ATG_Xbp1_CIS: Attagene CIS-FACTORIAL HepG2 Assay for human X-box Binding Protein 1 (XBP1) (AID 2282972). The settings on record: HepG2 XBP1 cis-element reporter, Attagene multiplex; actives raise or lower the signal. The method, boiled down: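 Reporter transcripts were quantified by RT-PCR with fluorescent primer extension and capillary electrophoresis after 24 h chemical exposure. Cells: transiently transfected HepG2 carrying cis-regulated reporter constructs; data fitted bidirectionally relative to DMSO.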

A short description of experiment [16]: ATG_M_19_TRANS: Attagene TRANS-FACTORIAL HepG2 Assay for M19 Transcription Factor (Internal Marker) (AID 2282974; active means hit-call score of the fitted dose curve at least 0.9, where 1 is the maximum). The settings on record: HepG2 Attagene TRANS-FACTORIAL M19 internal marker reporter. The method, boiled down:
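Reporter mRNA induction was measured in transfected HepG2 cells 24 h after dosing. Endpoint fitted upward relative to DMSO and serves as a background control within the multiplexed TRANS panel.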

Experiment [17] is described as follows: ATG_GAL4_TRANS: Attagene TRANS-FACTORIAL HepG2 Assay for GAL4 (Internal Marker) (AID 2282976; active means hit-call score of the fitted dose curve at least 0.9, where 1 is the maximum). The settings on record: HepG2 Attagene TRANS GAL4 internal marker reporter. The method, boiled down: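 Fluorescence from capillary electrophoresis of labelled RT-PCR products quantifies reporter mRNA induction after 24 h dosing of HepG2 cells carrying transfected GAL4-UAS reporter transcription units. Vehicle DMSO serves as baseline.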

The target in experiment [18] is Androgen receptor (Homo sapiens) (UniProt P10275). The experiment in a line: ATG_AR_TRANS: Attagene TRANS-FACTORIAL HepG2 Assay for human Androgen Receptor (AR) (AID 2282973; active means hit-call score of the fitted dose curve at least 0.9, where 1 is the maximum). The settings on record: HepG2 Attagene TRANS-FACTORIAL AR reporter transcription. The method, boiled down:
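Transfected HepG2, 24 h treatment, chimeric NR-Gal4 driving GAL4-UAS reporters. mRNA induction by RT-PCR/capillary electrophoresis fluorescence; DMSO as negative control and baseline.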

Transcription factor Sp1 (Homo sapiens), sequence (P08047 whole entry, looked up): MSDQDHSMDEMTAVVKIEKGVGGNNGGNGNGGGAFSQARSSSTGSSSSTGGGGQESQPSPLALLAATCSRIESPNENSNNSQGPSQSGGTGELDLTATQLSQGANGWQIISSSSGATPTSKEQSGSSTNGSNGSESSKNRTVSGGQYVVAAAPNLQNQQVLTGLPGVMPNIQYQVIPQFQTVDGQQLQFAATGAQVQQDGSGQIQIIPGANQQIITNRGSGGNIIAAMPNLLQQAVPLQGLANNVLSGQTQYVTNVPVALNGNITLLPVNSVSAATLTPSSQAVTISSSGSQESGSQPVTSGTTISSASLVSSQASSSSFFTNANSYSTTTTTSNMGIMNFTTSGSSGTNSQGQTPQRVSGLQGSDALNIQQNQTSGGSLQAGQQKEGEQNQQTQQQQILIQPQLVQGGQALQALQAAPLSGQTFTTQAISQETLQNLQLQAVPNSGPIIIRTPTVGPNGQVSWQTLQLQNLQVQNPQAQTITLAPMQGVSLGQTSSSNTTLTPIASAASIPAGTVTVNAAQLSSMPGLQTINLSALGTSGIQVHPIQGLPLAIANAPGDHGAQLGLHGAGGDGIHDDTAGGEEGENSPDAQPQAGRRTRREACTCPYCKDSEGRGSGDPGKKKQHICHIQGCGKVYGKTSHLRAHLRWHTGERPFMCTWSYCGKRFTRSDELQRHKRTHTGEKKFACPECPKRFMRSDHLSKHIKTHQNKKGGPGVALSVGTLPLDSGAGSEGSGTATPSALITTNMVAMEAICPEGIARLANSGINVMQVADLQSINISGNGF
Estrogen receptor (Homo sapiens), sequence (P03372 whole entry, looked up, the tested form may be a part): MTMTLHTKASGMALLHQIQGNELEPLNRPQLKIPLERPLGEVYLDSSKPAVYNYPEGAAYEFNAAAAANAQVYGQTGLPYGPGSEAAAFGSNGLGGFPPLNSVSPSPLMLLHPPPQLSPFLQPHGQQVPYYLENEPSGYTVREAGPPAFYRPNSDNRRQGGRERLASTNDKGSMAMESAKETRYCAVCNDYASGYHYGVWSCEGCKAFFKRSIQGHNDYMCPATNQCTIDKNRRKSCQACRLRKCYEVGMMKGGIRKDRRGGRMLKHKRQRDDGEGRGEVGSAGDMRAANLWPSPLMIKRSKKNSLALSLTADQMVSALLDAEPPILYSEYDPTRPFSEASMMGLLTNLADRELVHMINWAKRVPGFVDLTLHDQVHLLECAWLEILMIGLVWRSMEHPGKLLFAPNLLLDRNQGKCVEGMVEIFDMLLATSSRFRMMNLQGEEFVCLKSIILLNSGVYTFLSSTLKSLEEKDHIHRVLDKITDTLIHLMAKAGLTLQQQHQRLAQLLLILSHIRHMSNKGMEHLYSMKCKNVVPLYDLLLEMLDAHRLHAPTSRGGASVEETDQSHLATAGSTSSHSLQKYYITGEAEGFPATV
X-box-binding protein 1 (Homo sapiens), sequence (P17861 whole entry, looked up): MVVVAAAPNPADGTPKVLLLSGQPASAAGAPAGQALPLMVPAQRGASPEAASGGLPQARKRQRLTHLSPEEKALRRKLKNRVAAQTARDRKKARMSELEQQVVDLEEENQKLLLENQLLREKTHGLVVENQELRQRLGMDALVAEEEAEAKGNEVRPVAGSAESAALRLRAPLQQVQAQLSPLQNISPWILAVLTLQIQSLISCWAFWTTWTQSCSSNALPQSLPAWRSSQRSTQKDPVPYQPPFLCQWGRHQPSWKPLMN
Androgen receptor (Homo sapiens), sequence (P10275 whole entry, looked up, the tested form may be a part): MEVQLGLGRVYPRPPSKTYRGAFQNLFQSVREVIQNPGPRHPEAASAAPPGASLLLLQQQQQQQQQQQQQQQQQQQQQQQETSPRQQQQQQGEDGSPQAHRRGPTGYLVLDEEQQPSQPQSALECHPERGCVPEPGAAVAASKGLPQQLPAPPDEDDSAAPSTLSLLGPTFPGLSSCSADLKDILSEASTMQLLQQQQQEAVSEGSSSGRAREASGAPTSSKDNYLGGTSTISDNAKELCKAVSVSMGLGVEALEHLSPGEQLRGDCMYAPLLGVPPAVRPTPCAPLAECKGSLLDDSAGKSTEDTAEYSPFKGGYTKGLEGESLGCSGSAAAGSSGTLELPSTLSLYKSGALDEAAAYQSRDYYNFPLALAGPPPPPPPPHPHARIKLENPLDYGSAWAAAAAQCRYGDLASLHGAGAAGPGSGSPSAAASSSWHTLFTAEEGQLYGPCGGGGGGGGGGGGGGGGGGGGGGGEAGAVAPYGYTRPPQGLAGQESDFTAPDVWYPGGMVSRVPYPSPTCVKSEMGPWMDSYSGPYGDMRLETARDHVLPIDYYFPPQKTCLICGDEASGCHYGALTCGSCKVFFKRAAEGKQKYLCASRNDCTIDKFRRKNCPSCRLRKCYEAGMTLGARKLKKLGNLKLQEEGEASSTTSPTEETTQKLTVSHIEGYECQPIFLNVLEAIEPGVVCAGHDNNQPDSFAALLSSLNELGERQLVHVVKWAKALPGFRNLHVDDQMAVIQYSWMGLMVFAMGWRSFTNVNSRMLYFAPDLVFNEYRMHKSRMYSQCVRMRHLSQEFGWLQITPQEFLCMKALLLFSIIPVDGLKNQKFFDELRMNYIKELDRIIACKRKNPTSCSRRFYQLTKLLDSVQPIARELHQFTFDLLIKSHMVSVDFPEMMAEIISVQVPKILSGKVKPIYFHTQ

As to `Clc1ccc(Cl)cc1`, the compound was classed as inactive in [1], in experiment [2], in [3], in experiment [4], in experiment [5] and in [6]. Moreover, the call in experiment [7], in experiment [8], in experiment [9], in experiment [10], in [11] and in [12] was inactive. Besides, the call in experiment [13], in [14], in [15], in experiment [16] and in [17] was inactive.

Take `CCC(C)c1cc([N+](=O)[O-])cc([N+](=O)[O-])c1O` (stereo unspecified): the result in [1], in experiment [7], in experiment [8], in [9], in [10] and in [11] was inactive. Also, in experiment [13], the outcome was inactive. Besides, the AC50 – broadly, the concentration at which the activity in the assay is half-maximal – is 16.5 µM (active) in [2]; 26.4 µM (active) in experiment [3]; 10.8 µM (active) in experiment [4]; 20.9 µM (active) in [5]; 27.6 µM (active) in experiment [6]; 12.6 µM (active) in [12]. Also, the values for the concentration at half-maximal activity (AC50) in experiment [14] and in experiment [15] were 0.807 µM (active) and 10.2 µM (active), respectively.

In the case of `Nc1ccc(-c2ccc(N)cc2)cc1`, the outcome in [1], in experiment [3], in [4], in experiment [5], in experiment [6] and in experiment [7] was inactive. In addition, the result in experiment [8], in experiment [9], in experiment [10], in experiment [11], in experiment [12] and in experiment [13] was inactive. Further, the outcome in experiment [17] was inactive. The AC50 in experiment [14] is 38 µM (active).

As for `O=C(NC(=O)c1cc(F)c(F)cc1Cl)Nc1cc(F)ccc1N1CCC(C(=O)O)CC1`, the AC50 in [1] and in [6] was 4.65 µM (active) in each case. Also, the call in experiment [2], in [3], in experiment [4], in [5], in experiment [7] and in [8] was inactive. Also, the compound was classed as inactive in experiment [9], in experiment [10], in experiment [11], in experiment [12], in experiment [16] and in experiment [17].

Turning to `COS(=O)(=O)OC`, the result in experiment [1], in experiment [2], in experiment [3], in [4], in [5] and in [6] was inactive. Further, the result in experiment [7], in experiment [8], in [9], in experiment [10], in [11] and in experiment [12] was inactive. The call in [15] was inactive.

Turning to `COc1ccc(O)c(C(C)(C)C)c1`, the half-maximal activity concentration (AC50) in [1] is 8.2 µM (active); in experiment [5] it was 184 µM (active); in [9], 162 µM (active); in [12], 58.7 µM (active); in [14], 31.5 µM (active). Further, the outcome in experiment [4], in experiment [6], in [7], in [8], in [10] and in experiment [11] was inactive. The compound was classed as inactive in [13].

Consider `CCNc1nc(NC(C)C)nc(SC)n1`, for which the results for the AC50 in experiment [1] and in [12] were 13.5 µM (active) and 50 µM (active), respectively. Further, the result in experiment [2], in experiment [3], in experiment [4], in experiment [5], in [6] and in experiment [7] was inactive. Further, the outcome in [8], in [9], in [10], in [11], in experiment [13] and in experiment [15] was inactive. Further, the call in [18] and in [16] was inactive.
